The values below come from PubChem BioAssay (NCI).

Test systems include T-47D breast; BT-549 breast; MDA-MB-435 melanoma; SW-620 colon; MCF7 breast; HCT-116 colon; HCC-2998 colon; KM12 colon.
Common to all, as to experiment: NCI-60 one-dose screen, 48 h (100 = growth as untreated, 0 = no growth, -100 = all killed)
Common to all, as to details: 10 µM unless noted

The panel holds about 83,000 compounds, 20% with a hit somewhere; the sample as a whole holds those more often.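 In brief: 96-well plates, 48 h treatment, single concentration, percent growth endpoint.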 A number with no mark means an inactive call. Activity calls are given as the source filed them. How the source made its calls: active means growth percent below 10; inactive means the rest.

On to `CCN1CCN(c2nc(C)cc(NCc3cc(Nc4ccnc5cc(Cl)ccc45)ccc3F)n2)CC1`, for which the growth was -24.3% (active) with T-47D breast; 36.1% in the assay on BT-549 breast; -88.4% (active) in the assay on MDA-MB-435 melanoma; 11.5% in the assay with SW-620 colon; 1.98% (active) in the assay on MCF7 breast; 2.33% (active) in the assay on HCT-116 colon. The growth in the assay on HCC-2998 colon was -34.9% (active); with KM12 colon, 26.9%.

With `Cc1cc(C)c(-c2c(C)cc(C)cc2CBr)c(CBr)c1`, the growth in the assay on T-47D breast is 69.8%; with BT-549 breast, 79.2%; with MDA-MB-435 melanoma, 77%; in the assay on SW-620 colon, 78.5%; with MCF7 breast, 67.1%; in the assay with HCT-116 colon it was 49.4%. Further, the growth in the assay on HCC-2998 colon was 103%; in the assay on KM12 colon, 80.3%.

`Cc1c(C(=O)N[C@@H](Cc2ccccc2)C(=O)C(=O)NCCc2ccccc2)[nH]c2ccccc2c1=O`: the growth with T-47D breast is 101%; in the assay on BT-549 breast it was 124%; in the assay on MDA-MB-435 melanoma, 101%; in the assay on SW-620 colon, 105%; in the assay with MCF7 breast, 92.3%; in the assay on HCT-116 colon, 106%. Also, the growth was 100% in the assay on HCC-2998 colon and 103% in the assay with KM12 colon.

Consider `Cc1occc1-c1n[nH]c(=S)n1N1C(=O)CSC1=S`, for which the growth in the assay on T-47D breast is 104%; in the assay with BT-549 breast, 108%; in the assay on MDA-MB-435 melanoma it was 99.5%; in the assay with SW-620 colon, 94.8%; in the assay with MCF7 breast it was 94.4%; in the assay on HCT-116 colon it was 105%. For the same compound, the values for the growth in the assay with HCC-2998 colon and in the assay on KM12 colon were 112% and 99%, respectively.

As for `Cc1c(O)cc(-c2cnc(N/N=C\c3ccc(Cl)cc3)s2)c(O)c1C`, the growth in the assay with T-47D breast is -11.2% (active); with BT-549 breast, 67.3%; with MDA-MB-435 melanoma it was 97.5%; in the assay on SW-620 colon it was 107%; in the assay on MCF7 breast it was 71.1%; with HCT-116 colon, 94.6%. In addition, the results for the growth in the assay with HCC-2998 colon and in the assay with KM12 colon were 111% and 86.5%, respectively.

Turning to `O=C(NCCCNc1cc(-c2cn(-c3ccccc3)nc2-c2cccc(O)c2)ccn1)c1cccc(O)c1`, the growth was 8.13% (active) in the assay on T-47D breast; 37.5% in the assay with BT-549 breast; 32.1% in the assay on MDA-MB-435 melanoma; 51% in the assay with SW-620 colon; 47.3% with MCF7 breast; 47.3% with HCT-116 colon. The growth in the assay on HCC-2998 colon was 64.8%; in the assay on KM12 colon, 45.3%.

As for `O=C(COc1ccc(/C=C2\Oc3ccccc3C2=O)cc1)Nc1nc2ccccc2s1`, the growth in the assay on T-47D breast was 91.4%; with BT-549 breast it was 46.2%; in the assay with MDA-MB-435 melanoma it was 65%; in the assay on SW-620 colon, 96.3%; in the assay with MCF7 breast, 120%; with HCT-116 colon, 87.3%. The growth with HCC-2998 colon was 107%; with KM12 colon it was -28.7% (active).

`C=C1C(=O)O[C@H]2[C@H]1CC/C(CNC(=O)/C=C/c1ccc(Cl)cc1Cl)=C\CC[C@@]1(C)O[C@@H]21`: the growth in the assay on T-47D breast was -61.2% (active); in the assay on BT-549 breast it was -53.1% (active); in the assay on MDA-MB-435 melanoma, 4.95% (active); in the assay on SW-620 colon, -51.6% (active); with MCF7 breast it was -59.9% (active); in the assay on HCT-116 colon, -73.9% (active). The results for the growth in the assay with HCC-2998 colon and in the assay with KM12 colon were -93.3% (active) and 20%, respectively.

On to `CC(C)(C)CC(C)(C)Nc1c(-c2ccncc2)nc2cnccn12`, for which the growth with T-47D breast was 86.1%; with BT-549 breast it was 98.6%; in the assay with MDA-MB-435 melanoma, 99.2%; with SW-620 colon it was 106%; in the assay on MCF7 breast it was 96.5%; in the assay with HCT-116 colon, 90.1%. The growth is 116% in the assay with HCC-2998 colon and 98.1% with KM12 colon.

As to `O=c1c2cc(F)ccc2sc2c(NCCCN3CCCC3)nc3ccccc3c12`, the growth in the assay on T-47D breast was 64.6%; in the assay on BT-549 breast, 70.6%; in the assay with MDA-MB-435 melanoma, 20.6%; in the assay on SW-620 colon, 20.4%; with MCF7 breast it was -24.8% (active); in the assay on HCT-116 colon, 24.2%. Moreover, the growth in the assay on HCC-2998 colon is 22.1%; with KM12 colon, 27.7%.

As to `COc1nc2c(c(=O)n1C)CN(c1ccccc1)C(=O)CN2C`, the growth in the assay with T-47D breast was 26.8% [100 µM]; with BT-549 breast, 24.7% [100 µM]; in the assay with MDA-MB-435 melanoma, 66.2% [100 µM]; in the assay with SW-620 colon, 69.3% [100 µM]; in the assay on MCF7 breast, 24.2% [100 µM]; in the assay on HCT-116 colon, 49.1% [100 µM]. Moreover, the growth was 90.4% [100 µM] in the assay with HCC-2998 colon and 39.1% [100 µM] in the assay with KM12 colon.

For `CCOc1ccccc1-c1cc(-c2cccs2)c(C#N)c(=O)[nH]1`, the growth is 26.7% with T-47D breast; 85.6% with BT-549 breast; 31.2% in the assay with MDA-MB-435 melanoma; 80.9% with SW-620 colon; 37.1% in the assay on MCF7 breast; 92.3% in the assay on HCT-116 colon. Besides, the figures for the growth in the assay with HCC-2998 colon and in the assay on KM12 colon were 92.2% and 83.9%, respectively.

As to `CCc1ccccc1-n1c(-c2ccc(Cl)cc2)cc(-c2ccc(OC)cc2)c(C#N)c1=O`, the growth with T-47D breast was 92.3%; in the assay on BT-549 breast, 154%; in the assay on MDA-MB-435 melanoma it was 89%; with SW-620 colon it was 104%; with MCF7 breast, 85.6%; in the assay on HCT-116 colon, 94.6%. The growth with HCC-2998 colon was 109%; in the assay with KM12 colon, 87.7%.

Regarding `O=C1/C(=C2/C=Nc3ccccc32)N(O)c2ccccc21`, the growth in the assay on T-47D breast is 19.5%; with BT-549 breast, 78.1%; in the assay on MDA-MB-435 melanoma, -95.3% (active); with SW-620 colon, 75.4%; in the assay on MCF7 breast, 40.3%; with HCT-116 colon it was 49.8%. For the same compound, the growth in the assay on HCC-2998 colon was 113%; in the assay with KM12 colon it was 73.1%.

`Cc1ccccc1NC(=O)N/C(N)=N/c1nc(-c2cccc([N+](=O)[O-])c2)cs1`: the growth is 35.7% in the assay on T-47D breast; 51% with BT-549 breast; -19.7% (active) with MDA-MB-435 melanoma; 31.1% in the assay on SW-620 colon; 22.4% with MCF7 breast; 20.6% in the assay with HCT-116 colon. The growth in the assay with HCC-2998 colon is 39.6%; with KM12 colon, 31.2%.
